Measurements published in the supplement of paper PMC11732987, “Enantioselective OTUD7B fragment discovery through chemoproteomics screening and high-throughput optimisation” (Communications Chemistry, 2025).

Key:
Assay in all cases: log2 ratio of Biotin-Ahx-Ub-VS probe labelling (fragment/DMSO); higher = less target engagement (more negative = stronger competition), active = hit call of the paper (q ≤ 0.05, log2 ratio ≤ -1)
Details in all cases: compound concentration: 200 uM; treatment time: 3 h
[1] = molecular target: T1, USP19 (UniProt O94966)
T1 sequence (whole entry): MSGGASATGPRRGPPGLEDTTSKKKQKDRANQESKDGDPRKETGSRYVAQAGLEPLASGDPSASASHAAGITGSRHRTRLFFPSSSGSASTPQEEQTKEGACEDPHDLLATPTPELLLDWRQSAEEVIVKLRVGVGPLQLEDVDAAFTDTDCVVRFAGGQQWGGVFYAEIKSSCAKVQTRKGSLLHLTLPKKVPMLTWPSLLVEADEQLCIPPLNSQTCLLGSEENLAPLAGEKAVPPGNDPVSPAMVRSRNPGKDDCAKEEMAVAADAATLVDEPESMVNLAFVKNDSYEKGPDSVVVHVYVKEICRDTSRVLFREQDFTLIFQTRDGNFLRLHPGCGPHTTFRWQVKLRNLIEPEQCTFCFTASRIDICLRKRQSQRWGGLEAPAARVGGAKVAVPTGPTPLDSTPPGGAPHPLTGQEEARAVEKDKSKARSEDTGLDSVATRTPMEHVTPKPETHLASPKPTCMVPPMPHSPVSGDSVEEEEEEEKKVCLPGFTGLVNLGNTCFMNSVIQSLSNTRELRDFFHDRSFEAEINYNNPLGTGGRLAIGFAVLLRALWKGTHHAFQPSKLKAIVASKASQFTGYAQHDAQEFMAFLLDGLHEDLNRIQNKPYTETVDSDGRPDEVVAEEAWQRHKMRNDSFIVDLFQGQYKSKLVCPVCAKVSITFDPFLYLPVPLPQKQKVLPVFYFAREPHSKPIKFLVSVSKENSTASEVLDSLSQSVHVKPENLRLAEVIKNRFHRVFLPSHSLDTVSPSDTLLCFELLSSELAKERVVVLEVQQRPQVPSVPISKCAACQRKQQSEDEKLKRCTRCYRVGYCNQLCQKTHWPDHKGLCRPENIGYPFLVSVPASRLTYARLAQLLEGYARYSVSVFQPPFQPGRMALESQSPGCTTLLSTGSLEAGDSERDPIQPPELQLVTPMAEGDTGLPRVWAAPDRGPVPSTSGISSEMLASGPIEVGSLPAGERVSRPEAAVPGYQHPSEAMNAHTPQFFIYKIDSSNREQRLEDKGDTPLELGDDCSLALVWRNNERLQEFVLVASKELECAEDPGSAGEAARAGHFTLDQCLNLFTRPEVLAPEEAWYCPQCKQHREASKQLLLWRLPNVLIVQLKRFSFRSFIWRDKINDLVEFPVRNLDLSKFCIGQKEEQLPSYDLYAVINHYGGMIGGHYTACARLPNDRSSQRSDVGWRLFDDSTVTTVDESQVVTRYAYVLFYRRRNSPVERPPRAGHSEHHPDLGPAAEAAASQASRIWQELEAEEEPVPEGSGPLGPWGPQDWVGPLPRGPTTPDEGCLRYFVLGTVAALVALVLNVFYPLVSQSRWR
Outline: (§1)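 Labelling with Biotin-Ahx-Ub-VS (0.5 µM final, 1 h) followed a 3 h triplicate treatment of HEK293T lysate (495 µg per sample, Tris/CHAPS/IGEPAL buffer with protease inhibitors) with fragment at 200 µM or vehicle. Labelled DUBs were NeutrAvidin-enriched, digested with LysC and trypsin, and run by diaPASEF LC-MS/MS. The values, average log2 fragment/vehicle ratios by unpaired t-test, come from global-median-normalised Spectronaut label-free quantities. Proteins with ≥2 unique peptides were used.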

[2] = molecular target: T2, USP22 (UniProt Q9UPT9)
T2 sequence (whole entry): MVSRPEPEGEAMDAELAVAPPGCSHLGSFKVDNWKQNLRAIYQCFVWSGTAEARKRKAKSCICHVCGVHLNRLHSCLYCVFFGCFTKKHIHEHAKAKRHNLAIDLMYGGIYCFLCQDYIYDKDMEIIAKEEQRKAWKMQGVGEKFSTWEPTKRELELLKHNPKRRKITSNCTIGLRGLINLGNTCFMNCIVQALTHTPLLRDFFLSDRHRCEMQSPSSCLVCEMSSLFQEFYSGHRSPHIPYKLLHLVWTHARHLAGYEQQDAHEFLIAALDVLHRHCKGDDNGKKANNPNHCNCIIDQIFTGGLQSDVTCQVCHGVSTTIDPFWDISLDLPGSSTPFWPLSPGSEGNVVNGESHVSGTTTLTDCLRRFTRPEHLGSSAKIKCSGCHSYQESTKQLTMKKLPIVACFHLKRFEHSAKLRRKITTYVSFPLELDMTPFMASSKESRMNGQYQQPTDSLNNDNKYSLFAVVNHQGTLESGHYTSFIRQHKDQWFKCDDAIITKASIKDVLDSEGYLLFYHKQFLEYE
Outline: as §1

[3] = molecular target: USP24 (UniProt Q9UPU5)
USP24, sequence (Q9UPU5 whole entry): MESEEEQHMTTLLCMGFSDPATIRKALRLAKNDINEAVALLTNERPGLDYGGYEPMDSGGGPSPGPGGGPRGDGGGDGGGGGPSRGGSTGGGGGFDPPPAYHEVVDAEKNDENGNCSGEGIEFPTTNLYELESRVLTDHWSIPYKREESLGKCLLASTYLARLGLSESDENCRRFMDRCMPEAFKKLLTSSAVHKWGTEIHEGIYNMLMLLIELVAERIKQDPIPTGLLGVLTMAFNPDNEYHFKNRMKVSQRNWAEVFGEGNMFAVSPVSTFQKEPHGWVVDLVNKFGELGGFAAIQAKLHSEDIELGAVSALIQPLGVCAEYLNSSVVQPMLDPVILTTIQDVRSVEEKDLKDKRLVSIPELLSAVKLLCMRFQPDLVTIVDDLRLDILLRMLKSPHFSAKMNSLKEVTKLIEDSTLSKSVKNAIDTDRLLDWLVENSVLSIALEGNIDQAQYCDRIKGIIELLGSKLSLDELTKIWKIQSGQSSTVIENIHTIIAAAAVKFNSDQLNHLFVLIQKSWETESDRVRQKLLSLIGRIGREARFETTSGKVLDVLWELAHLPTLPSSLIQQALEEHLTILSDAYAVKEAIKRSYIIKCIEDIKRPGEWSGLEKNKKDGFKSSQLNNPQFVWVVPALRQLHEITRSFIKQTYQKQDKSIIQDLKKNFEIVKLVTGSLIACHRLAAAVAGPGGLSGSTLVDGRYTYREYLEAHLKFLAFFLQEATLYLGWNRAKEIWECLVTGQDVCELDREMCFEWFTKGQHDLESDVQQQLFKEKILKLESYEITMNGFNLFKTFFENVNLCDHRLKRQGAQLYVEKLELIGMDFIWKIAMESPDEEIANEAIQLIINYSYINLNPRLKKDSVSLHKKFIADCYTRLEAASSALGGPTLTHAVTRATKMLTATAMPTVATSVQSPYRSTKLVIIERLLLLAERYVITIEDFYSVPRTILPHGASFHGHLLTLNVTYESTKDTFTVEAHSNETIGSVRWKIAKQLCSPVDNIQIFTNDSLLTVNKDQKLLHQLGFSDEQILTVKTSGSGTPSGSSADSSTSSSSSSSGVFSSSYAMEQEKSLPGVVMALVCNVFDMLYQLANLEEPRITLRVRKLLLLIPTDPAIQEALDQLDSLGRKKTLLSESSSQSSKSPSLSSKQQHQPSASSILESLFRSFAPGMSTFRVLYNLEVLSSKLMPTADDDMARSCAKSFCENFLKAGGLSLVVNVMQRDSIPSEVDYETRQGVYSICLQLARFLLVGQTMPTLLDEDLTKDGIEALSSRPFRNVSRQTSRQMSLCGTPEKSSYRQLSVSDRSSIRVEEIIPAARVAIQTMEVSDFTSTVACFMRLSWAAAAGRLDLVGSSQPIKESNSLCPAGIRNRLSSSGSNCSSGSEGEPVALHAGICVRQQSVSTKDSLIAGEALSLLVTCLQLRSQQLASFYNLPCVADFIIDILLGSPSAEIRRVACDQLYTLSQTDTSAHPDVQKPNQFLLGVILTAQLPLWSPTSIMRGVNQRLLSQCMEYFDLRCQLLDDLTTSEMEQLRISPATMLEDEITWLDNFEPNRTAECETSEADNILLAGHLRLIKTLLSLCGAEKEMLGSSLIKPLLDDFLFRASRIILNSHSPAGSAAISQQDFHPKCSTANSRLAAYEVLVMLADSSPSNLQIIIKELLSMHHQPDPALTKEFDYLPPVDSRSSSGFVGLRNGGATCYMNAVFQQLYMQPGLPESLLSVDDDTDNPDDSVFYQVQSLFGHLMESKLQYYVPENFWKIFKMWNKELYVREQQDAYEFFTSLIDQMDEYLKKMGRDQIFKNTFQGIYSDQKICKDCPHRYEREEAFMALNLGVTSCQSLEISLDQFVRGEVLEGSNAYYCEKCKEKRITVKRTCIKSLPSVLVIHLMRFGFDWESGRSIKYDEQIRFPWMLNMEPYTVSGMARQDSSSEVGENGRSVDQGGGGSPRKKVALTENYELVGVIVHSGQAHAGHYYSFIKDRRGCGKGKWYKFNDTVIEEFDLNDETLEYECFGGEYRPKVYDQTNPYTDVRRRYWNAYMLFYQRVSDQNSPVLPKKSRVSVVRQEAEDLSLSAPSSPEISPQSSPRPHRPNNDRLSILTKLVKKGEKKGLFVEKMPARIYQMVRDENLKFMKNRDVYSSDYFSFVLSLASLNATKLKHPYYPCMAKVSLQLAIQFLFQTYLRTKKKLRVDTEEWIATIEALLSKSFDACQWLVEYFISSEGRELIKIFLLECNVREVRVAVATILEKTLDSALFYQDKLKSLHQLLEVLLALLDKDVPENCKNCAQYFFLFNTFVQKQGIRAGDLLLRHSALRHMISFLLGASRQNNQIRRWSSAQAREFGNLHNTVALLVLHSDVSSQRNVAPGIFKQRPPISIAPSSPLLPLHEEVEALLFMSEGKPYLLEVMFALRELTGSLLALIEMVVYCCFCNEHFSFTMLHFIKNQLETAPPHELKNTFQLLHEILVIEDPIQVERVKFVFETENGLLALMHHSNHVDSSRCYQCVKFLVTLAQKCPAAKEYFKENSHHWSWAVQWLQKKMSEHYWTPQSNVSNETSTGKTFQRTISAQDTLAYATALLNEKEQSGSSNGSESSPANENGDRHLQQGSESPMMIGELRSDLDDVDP
Outline: as §1

[4] = molecular target: T3, USP25 (UniProt Q9UHP3)
T3 sequence (whole entry): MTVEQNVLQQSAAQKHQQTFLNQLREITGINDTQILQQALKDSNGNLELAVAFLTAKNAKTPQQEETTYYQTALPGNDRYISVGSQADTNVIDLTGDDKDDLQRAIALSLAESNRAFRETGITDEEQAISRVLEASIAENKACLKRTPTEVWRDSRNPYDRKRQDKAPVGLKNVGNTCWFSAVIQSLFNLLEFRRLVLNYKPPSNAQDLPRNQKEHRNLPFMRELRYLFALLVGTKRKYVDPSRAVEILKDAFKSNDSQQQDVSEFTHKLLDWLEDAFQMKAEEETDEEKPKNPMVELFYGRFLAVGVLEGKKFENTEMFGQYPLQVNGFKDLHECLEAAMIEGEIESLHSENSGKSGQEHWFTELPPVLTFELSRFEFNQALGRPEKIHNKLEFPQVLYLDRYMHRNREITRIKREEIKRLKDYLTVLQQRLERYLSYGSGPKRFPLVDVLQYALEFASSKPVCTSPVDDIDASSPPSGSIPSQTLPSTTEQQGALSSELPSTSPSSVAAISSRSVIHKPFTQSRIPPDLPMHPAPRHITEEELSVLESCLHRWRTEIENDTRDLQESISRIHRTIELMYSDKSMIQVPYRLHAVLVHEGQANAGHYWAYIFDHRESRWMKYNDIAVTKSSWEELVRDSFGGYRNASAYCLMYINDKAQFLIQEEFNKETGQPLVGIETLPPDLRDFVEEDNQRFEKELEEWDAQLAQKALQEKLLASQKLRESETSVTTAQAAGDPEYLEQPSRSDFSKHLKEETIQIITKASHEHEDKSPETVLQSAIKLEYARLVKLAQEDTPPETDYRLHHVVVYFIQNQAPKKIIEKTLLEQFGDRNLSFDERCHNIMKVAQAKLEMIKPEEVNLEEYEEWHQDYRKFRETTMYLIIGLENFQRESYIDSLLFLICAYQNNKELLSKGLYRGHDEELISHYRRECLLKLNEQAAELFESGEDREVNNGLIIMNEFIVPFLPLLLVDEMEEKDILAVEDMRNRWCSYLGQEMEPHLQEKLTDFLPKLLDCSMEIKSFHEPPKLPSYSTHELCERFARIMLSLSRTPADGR
Outline: as §1

[5] = molecular target: T4, USP28 (UniProt Q96RU2)
T4 sequence (whole entry): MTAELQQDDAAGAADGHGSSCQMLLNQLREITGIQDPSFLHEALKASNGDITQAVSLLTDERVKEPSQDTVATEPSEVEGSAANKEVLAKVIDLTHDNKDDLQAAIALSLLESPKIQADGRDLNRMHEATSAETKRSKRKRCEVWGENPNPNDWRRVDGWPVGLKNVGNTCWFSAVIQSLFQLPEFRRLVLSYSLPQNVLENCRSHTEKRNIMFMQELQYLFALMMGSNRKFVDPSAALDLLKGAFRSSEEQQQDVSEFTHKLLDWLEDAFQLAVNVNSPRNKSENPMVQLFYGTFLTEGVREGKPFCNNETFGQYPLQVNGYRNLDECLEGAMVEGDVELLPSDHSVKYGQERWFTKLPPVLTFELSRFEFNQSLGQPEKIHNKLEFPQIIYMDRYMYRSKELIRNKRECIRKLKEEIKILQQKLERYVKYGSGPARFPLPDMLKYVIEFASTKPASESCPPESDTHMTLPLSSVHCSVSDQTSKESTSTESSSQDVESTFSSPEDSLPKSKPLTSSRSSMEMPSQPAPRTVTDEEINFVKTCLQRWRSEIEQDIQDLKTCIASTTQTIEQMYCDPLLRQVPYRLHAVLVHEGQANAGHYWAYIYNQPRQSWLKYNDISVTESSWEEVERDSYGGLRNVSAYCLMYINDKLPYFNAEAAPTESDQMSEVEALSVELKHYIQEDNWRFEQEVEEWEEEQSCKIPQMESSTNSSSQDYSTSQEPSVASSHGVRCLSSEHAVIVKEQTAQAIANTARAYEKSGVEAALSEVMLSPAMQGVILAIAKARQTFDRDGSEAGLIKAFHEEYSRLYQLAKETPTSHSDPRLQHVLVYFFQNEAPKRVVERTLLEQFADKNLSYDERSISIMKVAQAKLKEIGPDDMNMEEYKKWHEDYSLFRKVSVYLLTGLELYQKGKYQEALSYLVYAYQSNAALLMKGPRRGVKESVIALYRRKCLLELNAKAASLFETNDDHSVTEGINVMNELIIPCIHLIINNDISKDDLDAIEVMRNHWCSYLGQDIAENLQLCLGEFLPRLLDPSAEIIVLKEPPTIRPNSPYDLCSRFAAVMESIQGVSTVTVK
Outline: as §1

Measured: log2 ratio of Biotin-Ahx-Ub-VS probe labelling

CNC(=O)C1CCN(C(=O)CCl)CC1
inactive: [1] -0.122 | [2] 0.206 | [3] -0.198 | [4] -0.123 | [5] -0.243
